Bioassay records as filed in PubChem BioAssay.
PD-1 reversal = activators reversing PD-1 mediated T-cell inhibition, primary screen, luminescence, primary human CD4 T cells, PD-L1 beads. CellTiter-Glo 96 h. AID 2316, 2010. 29,000 tested, under 10 active. activation, % (test concentration not listed); call rule not given here
STK33 kin inh = STK33 kinase inhibitors, primary screen, biochemical, luminescence, ADP-Glo, MBP substrate. inhibition, % at 12.5 µM. 0.44% of 27,000 active; in the data active means inhibition above about 20%; inconclusive means no clear call, values can overlap the other calls
Target sequence (Q9BYT3 whole entry, looked up): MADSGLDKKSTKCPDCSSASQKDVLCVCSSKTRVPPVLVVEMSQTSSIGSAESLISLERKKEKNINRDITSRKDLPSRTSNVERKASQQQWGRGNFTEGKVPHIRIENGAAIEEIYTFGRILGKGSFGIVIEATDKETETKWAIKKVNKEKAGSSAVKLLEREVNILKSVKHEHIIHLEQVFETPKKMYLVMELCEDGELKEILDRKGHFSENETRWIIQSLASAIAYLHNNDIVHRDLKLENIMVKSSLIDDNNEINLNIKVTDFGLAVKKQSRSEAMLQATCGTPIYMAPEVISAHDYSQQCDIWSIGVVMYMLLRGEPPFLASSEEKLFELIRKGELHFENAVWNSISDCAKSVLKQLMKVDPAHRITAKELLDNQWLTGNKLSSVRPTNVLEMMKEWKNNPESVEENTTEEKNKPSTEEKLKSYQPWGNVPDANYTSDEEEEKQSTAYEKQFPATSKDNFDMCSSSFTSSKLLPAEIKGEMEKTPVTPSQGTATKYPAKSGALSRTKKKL
NOMO-1 viab = NOMO-1 AML cell viability reduction, primary screen, STK33 inhibitor project, CellTiter-Glo luminescence; inhibition, % (concentration not given with the values); 7.5% of 37,000 active; NOMO-1 AML viability, 72 h; in the data active means inhibition above about 80%; inconclusive means no clear call, values can overlap the other calls
Each line names hits and unclear results; the compound was inactive in the other large screens. Shown is part of a subset that was picked to be rich in hits.

C[C@@H]1CCCCO[C@@H](CN(C)Cc2ccc(Cl)c(Cl)c2)[C@@H](C)CN([C@H](C)CO)C(=O)c2cc(NC(=O)c3ccccc3)ccc2O1	NOMO-1 viab 121.7
CCCCOc1cc(C(=O)NCCN(CC)CC)c2ccccc2n1	none (no result: PD-1 reversal)
C[C@H]1CN([C@@H](C)CO)C(=O)c2cc(NC(=O)Nc3ccc4c(c3)OCO4)ccc2O[C@H]1CN(C)Cc1ccncc1	NOMO-1 viab 95
C[C@H](CO)N1C[C@H](C)[C@H](CN(C)S(=O)(=O)c2ccccc2)Oc2ccc(NC(=O)Nc3ccc(F)cc3)cc2CC1=O	NOMO-1 viab 95
C[C@@H]1CN([C@@H](C)CO)C(=O)c2cccc(NC(=O)Nc3ccc(F)cc3)c2O[C@@H]1CN(C)Cc1ccc2c(c1)OCO2	none (no result: STK33 kin inh)
O=C(CC1Nc2cccc3cccc(c23)NC1=O)Nc1ccc([N+](=O)[O-])cc1 (stereo not given)	NOMO-1 viab 124
CC(C)NC(=O)Nc1ccc2c(c1)CC(=O)N([C@H](C)CO)C[C@@H](C)[C@@H](CN(C)S(=O)(=O)c1ccc(F)cc1)O2	none (no result: PD-1 reversal)
FC(F)(F)c1cc(-c2cn3ccccc3n2)cc(C(F)(F)F)c1	none (no result: STK33 kin inh)
C[C@@H]1CCCCO[C@@H](CN(C)S(=O)(=O)c2ccc(Cl)cc2)[C@@H](C)CN([C@H](C)CO)C(=O)c2cc(NC(=O)Nc3ccc(C(F)(F)F)cc3)ccc2O1	none
Cc1ccc(S(=O)(=O)Nc2cccc3c2O[C@@H](CN(C)Cc2ccc(C(=O)Nc4ccccc4N)cc2)[C@H](C)CN([C@@H](C)CO)C3=O)cc1	NOMO-1 viab inconclusive (no result: STK33 kin inh)
Cc1ccc(NC(=O)CSc2nnc(-c3cccc4ccccc34)n2-c2ccccc2)c(C)c1	none
Cc1ccc(-c2csc3ncnc(SCC(=O)Nc4ccc(N(C)C)cc4)c23)cc1	none
CCCn1nnc(NC(=O)COc2ccc(Br)cc2)n1	none
CCN1C(=O)c2cccc3c(S(=O)(=O)N4CCCC4C(=O)O)ccc1c23 (stereo not given)	none
C[C@@H]1CN([C@@H](C)CO)C(=O)c2cccc(NC(=O)Nc3ccc(F)cc3)c2O[C@@H]1CN(C)Cc1ccc(-c2ccccc2)cc1	NOMO-1 viab 99 (no result: STK33 kin inh)
COC(=O)CCc1[nH]c2ccccc2c1Sc1ccccc1	NOMO-1 viab 140.2 (no result: STK33 kin inh)
C[C@@H]1CCCCO[C@@H](CN(C)Cc2ccc(C(F)(F)F)cc2)[C@@H](C)CN([C@H](C)CO)C(=O)c2cc(NC(=O)Nc3ccc(F)cc3)ccc2O1	none (no result: PD-1 reversal)
Nc1ncnc2c1c(I)cn2C1OC(CO)C(O)C1O (stereo not given)	STK33 kin inh 53.3, NOMO-1 viab 114.5 (no result: PD-1 reversal)
COc1cc(-c2cc(O)c(OC)c(OC)c2)cc(O)c1OC	none
COc1ccc(NC(=O)Nc2ccc3c(c2)C(=O)N([C@H](C)CO)C[C@@H](C)[C@@H](CN(C)Cc2ccc4c(c2)OCO4)O3)cc1	none
COc1ccccc1NC(=O)c1ccc(CSc2nc3ccccc3o2)cc1	none (no result: PD-1 reversal)
O=C(Nc1cc(S(=O)(=O)c2ccccc2)cs1)c1ccc(Cl)cc1	NOMO-1 viab 92.4 (no result: STK33 kin inh)
CCn1c(SCC(=O)Nc2cccc(SC)c2)nnc1-c1ccc(Cl)cc1	none
C[C@H](CO)N1C[C@H](C)[C@@H](CN(C)Cc2ccc(Oc3ccccc3)cc2)Oc2ccc(NS(=O)(=O)c3ccc(F)cc3)cc2C1=O	none (no result: STK33 kin inh)
C[C@@H]1CCCCO[C@@H](CN(C)C(=O)Nc2ccccc2)[C@@H](C)CN([C@H](C)CO)C(=O)c2cc(NC(=O)Nc3ccc(C(F)(F)F)cc3)ccc2O1	none
COc1cccc(C(=O)Nc2cccc(OC(C)C(=O)c3cccc(Cl)c3)c2)c1 (stereo not given)	none
O[C@@H]1[C@@H](O)C=C2CCN3Cc4cc5c(cc4[C@H]1C23)OCO5 (stereo not given in full)	NOMO-1 viab 114 (no result: PD-1 reversal)
Oc1ccc(C2CNCCc3c2cc(O)c(O)c3Cl)cc1 (stereo not given)	none (no result: PD-1 reversal)
COc1ccc(OC)c(S(=O)(=O)N2CCC(C(=O)Nc3c(C)cc(C)cc3C)CC2)c1	none
Cc1cccc(-c2nnc(SCC(=O)Nc3cccc(C)c3C)n2C)c1	none (no result: PD-1 reversal)
C[C@@H]1CN([C@@H](C)CO)C(=O)c2cccc(NC(=O)c3ccc(-c4nccs4)cc3)c2O[C@H]1CN(C)Cc1ccc2c(c1)OCO2	NOMO-1 viab 103 (no result: STK33 kin inh)
Cc1ccc(S(=O)(=O)N(C)C[C@H]2Oc3c(NC(=O)NC4CCCCC4)cccc3C(=O)N([C@@H](C)CO)C[C@H]2C)cc1	none (no result: STK33 kin inh)
CN(CC(=O)Nc1ccccc1[N+](=O)[O-])S(=O)(=O)c1ccc(Cl)cc1	none
CCc1ccccc1NC(=O)Cn1c(-c2nonc2N)nc2ccccc21	none (no result: PD-1 reversal)
C[C@@H]1CN([C@@H](C)CO)C(=O)c2cccc(NC(=O)NC3CCCCC3)c2O[C@@H]1CN(C)C(=O)Nc1ccc(C(F)(F)F)cc1	NOMO-1 viab 94 (no result: STK33 kin inh)
COc1ccc([N+](=O)[O-])cc1NC(=O)COc1ccc(Br)cc1Cl	none (no result: PD-1 reversal)
C[C@H](CO)N1C[C@H](C)[C@H](CN(C)S(=O)(=O)c2ccc(Cl)cc2)Oc2c(NC(=O)c3ccc(-c4nccs4)cc3)cccc2C1=O	NOMO-1 viab 84 (no result: STK33 kin inh)
C=CCSc1nnc(-c2ccc(C)cc2)o1	none (no result: STK33 kin inh)
COc1ccc(CSc2nnc(CSc3cccs3)n2C)cc1	none (no result: STK33 kin inh)
C[C@@H]1CN([C@H](C)CO)C(=O)c2cc(NC(=O)Nc3ccc(C(F)(F)F)cc3)ccc2O[C@H]1CN(C)C(=O)Nc1ccc2c(c1)OCO2	none
C[C@@H]1CN([C@@H](C)CO)C(=O)c2cc(NC(=O)Nc3ccc4c(c3)OCO4)ccc2O[C@@H]1CN(C)Cc1ccc(C(=O)Nc2ccccc2N)cc1	NOMO-1 viab 108.2 (no result: STK33 kin inh)
COC(=O)c1c(NC(=O)Cn2cc([N+](=O)[O-])cn2)sc2c1CCCC2	none
COc1ccccc1COc1ccc2c3c(c(=O)oc2c1C)CCCCC3	NOMO-1 viab 87 (no result: STK33 kin inh)
C[C@@H]1CN([C@@H](C)CO)C(=O)c2cccc(NC(=O)Nc3ccc(C(F)(F)F)cc3)c2O[C@H]1CN(C)C(=O)Nc1cccc2ccccc12	NOMO-1 viab 106 (no result: STK33 kin inh)
Cc1ccc(S(=O)(=O)NC(C)C(=O)Nc2c(F)cccc2F)cc1 (stereo not given)	none (no result: PD-1 reversal)
O=C(Nc1ncnc2sc3c(c12)CCCCC3)c1ccc(F)cc1	NOMO-1 viab 109 (no result: STK33 kin inh)
C[C@H](CO)N1C[C@H](C)[C@H](CN(C)S(=O)(=O)c2ccc(F)cc2)Oc2ccc(NC(=O)Nc3ccc4c(c3)OCO4)cc2CC1=O	NOMO-1 viab 126
C[C@@H]1CCCCO[C@H](CN(C)S(=O)(=O)c2ccc(Cl)cc2)[C@@H](C)CN([C@H](C)CO)C(=O)c2cc(NC(=O)Nc3ccc(C(F)(F)F)cc3)ccc2O1	NOMO-1 viab 98
CCn1c(Cn2nnc3ccccc32)nnc1SCC(=O)c1ccc(Br)cc1	none (no result: STK33 kin inh)
C[C@H]1CN([C@@H](C)CO)C(=O)c2cccc(NC(=O)Nc3ccc4c(c3)OCO4)c2O[C@H]1CN(C)Cc1ccc(C(F)(F)F)cc1	none (no result: STK33 kin inh)
C[C@@H]1CN([C@H](C)CO)C(=O)c2cccc(NC(=O)Nc3ccc(F)cc3)c2O[C@H]1CN(C)Cc1ccc(C(F)(F)F)cc1	NOMO-1 viab 82.5 (no result: STK33 kin inh)
O=C(CSc1nc(-c2ccccc2)c2cc(Cl)ccc2n1)N1N=CCC1c1ccccc1 (stereo not given)	none
CC(C)(C)C1CCc2c(sc(NC(=S)NC(=O)c3cc4ccccc4o3)c2C(N)=O)C1 (stereo not given)	none
Cc1cc(N(CC(=O)NC2CC3CCC2C3)S(C)(=O)=O)ccc1Br (stereo not given)	none
Clc1cc(Cl)cc(Oc2nc(-c3ccccc3)ns2)c1	none (no result: STK33 kin inh)
C[C@@H]1CN([C@@H](C)CO)C(=O)Cc2cc(NC(=O)Cc3cn(C)c4ccccc34)ccc2O[C@@H]1CN(C)C(=O)Nc1ccc(C(F)(F)F)cc1	none
COC(=O)COc1cccc(NC(=O)c2ccc(Cl)cc2)c1	NOMO-1 viab 114 (no result: PD-1 reversal)
Nc1nonc1-c1nc2ccccc2n1CC(=O)Nc1cccc(Cl)c1Cl	NOMO-1 viab 118.9 (no result: PD-1 reversal)
